Results: the supplement of paper PMC10849652
Of roughly 7,900 targets only a part is listed; those with a hit were picked by preference. About 0.6% of all pairs of compound and target were hits. Unmarked numbers belong to inactive results.

Columns and labels:
Assay in all cases: log2 fold change, soluble protein after heating vs DMSO (PISA); higher = thermal stabilisation; K562 cells, 10 uM, 30 min; active = over 0.2 and 3.5 SD of the protein, either way, in both replicates (recomputed)
[1] = compound: CN1CCN(CCOc2cc(OC3CCOCC3)c3c(Nc4c(Cl)ccc5c4OCO5)ncnc3c2)CC1 [saracatinib]
Outline: (§1)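 K562 cells (2×10^6 cells/mL) were treated with 10 μM compound for 30 min, and aliquots were heated for 3 min over 48°C-58°C. Pooled aliquots were extracted in PBS with 0.5% NP-40 at 4°C, and the supernatant after 21,000xg for 90 min was measured by TMTpro 16plex LC-MS/MS with channel sums equalised. Reported thermal stability, relative to control samples and from duplicates, is a log2 fold change.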

[2] = compound: CN1CCN(c2nc(C3=C(c4c[nH]c5ccccc45)C(=O)NC3=O)c3ccccc3n2)CC1 [sotrastaurin]
Outline: as §1

[3] = compound: CN1CC[C@H](c2c(O)cc(O)c3c(=O)cc(-c4ccccc4Cl)oc23)[C@H](O)C1 [alvocidib]
Outline: as §1

[4] = compound: CN1CCc2c(c3ccccc3n2Cc2ccc(C(=O)NO)cc2)C1 [Tubastatin A]
Outline: as §1

[5] = compound: CNC(=O)C1=CC=CC=C1NC2=NC(=NC=C2Cl)NC3=C(C=C(C=C3)N4CCOCC4)OC
Outline: as §1

[6] = compound: CNC(=O)c1ccc(Nc2ncc(C(F)(F)F)c(NCc3nccnc3N(C)S(C)(=O)=O)n2)cc1 [defactinib]
Outline: as §1

[7] = compound: CNCc1ccc(-c2[nH]c3cc(F)cc4c3c2CCNC4=O)cc1 [rucaparib]
Outline: as §1

[8] = compound: CNc1nc(-c2ccc3c(N)n[nH]c3c2)cc(N2C[C@@H](C(=O)NC3CCCCC3)CC[C@H]2C)n1
Outline: as §1

[9] = compound: COC(=O)N[C@@H](C)CNc1nccc(-c2cn(C(C)C)nc2-c2cc(Cl)cc(NS(C)(=O)=O)c2F)n1 [encorafenib]
Outline: as §1

[10] = compound: COC(=O)[C@H](CCSC)NC(=O)C1=C(C=C(C=C1)NC[C@H](CS)N)C2=CC=CC=C2
Outline: as §1

[11] = compound: COC1=CC=C(C=C1)CN2C=CC3=C2C=C(C=C3)C(=O)NO
Outline: as §1

[12] = compound: CON(C)C(=O)N1N=C(c2cc(F)ccc2F)S[C@@]1(CCCN)c1ccccc1 [filanesib]
Outline: as §1

[13] = compound: CO[C@H]1C[C@@H]2CC[C@@H](C)[C@@](O)(O2)C(=O)C(=O)N2CCCC[C@H]2C(=O)O[C@H]([C@H](C)C[C@@H]2CC[C@H](n3cnnn3)[C@H](OC)C2)CC(=O)[C@H](C)/C=C(\C)[C@@H](O)[C@@H](OC)C(=O)[C@H](C)C[C@H](C)/C=C/C=C/C=C/1C [zotarolimus]
Outline: as §1

[14] = compound: COc1cc(C(=O)O)ccc1NC(=O)[C@@H]1N[C@@H](CC(C)(C)C)[C@](C#N)(c2ccc(Cl)cc2F)[C@H]1c1cccc(Cl)c1F [idasanutlin]
Outline: as §1

[15] = compound: COc1cc(Nc2ncc3c(n2)-c2ccc(Cl)cc2C(c2c(F)cccc2OC)=NC3)ccc1C(=O)O [alisertib]
Outline: as §1

[16] = compound: COc1cc2nc(-c3cc(F)ccc3O)nc(N[C@@H]3CNC[C@H]3C(C)(C)O)c2cc1OC
Outline: as §1

[17] = compound: COc1cc2ncnc(Nc3ccc(F)c(Cl)c3)c2cc1OCCCN1CCOCC1 [gefitinib]
Outline: as §1

[18] = compound: COc1cccc2cc(-c3nc([C@H]4CC[C@H](C(=O)O)CC4)n4ncnc(N)c34)[nH]c12
Outline: as §1

[19] = compound: CS(=O)(=O)CCNCc1ccc(-c2ccc3ncnc(Nc4ccc(OCc5cccc(F)c5)c(Cl)c4)c3c2)o1 [lapatinib]
Outline: as §1

[20] = compound: CS(=O)(=O)N1CCN(Cc2cc3nc(-c4cccc5[nH]ncc45)nc(N4CCOCC4)c3s2)CC1 [pictilisib]
Outline: as §1

UniProt Q96AX1, sequence (Q96AX1 whole entry, looked up): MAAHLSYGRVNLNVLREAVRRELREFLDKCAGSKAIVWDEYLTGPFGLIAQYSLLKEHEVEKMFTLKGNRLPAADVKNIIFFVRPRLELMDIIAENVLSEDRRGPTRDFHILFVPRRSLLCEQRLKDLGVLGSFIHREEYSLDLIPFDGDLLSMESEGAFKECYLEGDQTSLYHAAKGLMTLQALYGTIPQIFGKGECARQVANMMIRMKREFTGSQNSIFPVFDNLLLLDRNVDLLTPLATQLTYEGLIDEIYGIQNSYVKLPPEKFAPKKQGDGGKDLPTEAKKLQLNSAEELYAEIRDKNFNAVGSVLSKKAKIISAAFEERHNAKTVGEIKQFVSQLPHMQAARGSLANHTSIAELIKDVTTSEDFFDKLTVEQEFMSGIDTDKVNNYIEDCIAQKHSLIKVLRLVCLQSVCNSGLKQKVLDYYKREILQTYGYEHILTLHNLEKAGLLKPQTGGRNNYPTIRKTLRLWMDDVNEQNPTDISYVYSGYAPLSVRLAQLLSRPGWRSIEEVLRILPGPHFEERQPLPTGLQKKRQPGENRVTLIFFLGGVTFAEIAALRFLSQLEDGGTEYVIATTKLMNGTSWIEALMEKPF
UniProt P57081, sequence (P57081 whole entry, looked up): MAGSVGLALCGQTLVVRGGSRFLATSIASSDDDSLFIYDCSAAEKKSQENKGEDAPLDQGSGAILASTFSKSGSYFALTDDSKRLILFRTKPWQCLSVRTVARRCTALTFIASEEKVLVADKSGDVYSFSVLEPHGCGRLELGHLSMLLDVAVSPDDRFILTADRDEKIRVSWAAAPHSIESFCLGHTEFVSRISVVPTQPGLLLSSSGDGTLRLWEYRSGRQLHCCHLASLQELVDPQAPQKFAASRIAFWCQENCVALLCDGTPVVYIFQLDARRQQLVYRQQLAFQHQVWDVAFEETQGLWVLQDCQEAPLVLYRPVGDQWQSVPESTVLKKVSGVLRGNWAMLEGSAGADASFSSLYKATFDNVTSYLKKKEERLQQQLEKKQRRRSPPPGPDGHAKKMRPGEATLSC
UniProt P28908, sequence (P28908 whole entry, looked up): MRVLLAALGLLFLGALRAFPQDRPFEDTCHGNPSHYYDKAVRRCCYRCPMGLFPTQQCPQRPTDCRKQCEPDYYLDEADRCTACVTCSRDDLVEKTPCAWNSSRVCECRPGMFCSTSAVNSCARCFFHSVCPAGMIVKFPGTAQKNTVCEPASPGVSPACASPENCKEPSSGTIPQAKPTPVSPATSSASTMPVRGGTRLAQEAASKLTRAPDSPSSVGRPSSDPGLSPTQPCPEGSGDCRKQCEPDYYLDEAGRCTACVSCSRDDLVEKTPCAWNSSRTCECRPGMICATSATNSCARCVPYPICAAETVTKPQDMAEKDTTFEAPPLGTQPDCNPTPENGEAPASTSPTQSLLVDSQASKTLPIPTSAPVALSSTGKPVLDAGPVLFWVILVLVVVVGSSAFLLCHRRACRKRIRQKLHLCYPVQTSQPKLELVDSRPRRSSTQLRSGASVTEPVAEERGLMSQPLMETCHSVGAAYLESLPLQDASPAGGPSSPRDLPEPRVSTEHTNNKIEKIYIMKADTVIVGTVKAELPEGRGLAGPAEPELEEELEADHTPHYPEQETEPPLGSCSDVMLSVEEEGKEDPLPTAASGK
UniProt Q7Z5K2, sequence (Q7Z5K2 whole entry, looked up): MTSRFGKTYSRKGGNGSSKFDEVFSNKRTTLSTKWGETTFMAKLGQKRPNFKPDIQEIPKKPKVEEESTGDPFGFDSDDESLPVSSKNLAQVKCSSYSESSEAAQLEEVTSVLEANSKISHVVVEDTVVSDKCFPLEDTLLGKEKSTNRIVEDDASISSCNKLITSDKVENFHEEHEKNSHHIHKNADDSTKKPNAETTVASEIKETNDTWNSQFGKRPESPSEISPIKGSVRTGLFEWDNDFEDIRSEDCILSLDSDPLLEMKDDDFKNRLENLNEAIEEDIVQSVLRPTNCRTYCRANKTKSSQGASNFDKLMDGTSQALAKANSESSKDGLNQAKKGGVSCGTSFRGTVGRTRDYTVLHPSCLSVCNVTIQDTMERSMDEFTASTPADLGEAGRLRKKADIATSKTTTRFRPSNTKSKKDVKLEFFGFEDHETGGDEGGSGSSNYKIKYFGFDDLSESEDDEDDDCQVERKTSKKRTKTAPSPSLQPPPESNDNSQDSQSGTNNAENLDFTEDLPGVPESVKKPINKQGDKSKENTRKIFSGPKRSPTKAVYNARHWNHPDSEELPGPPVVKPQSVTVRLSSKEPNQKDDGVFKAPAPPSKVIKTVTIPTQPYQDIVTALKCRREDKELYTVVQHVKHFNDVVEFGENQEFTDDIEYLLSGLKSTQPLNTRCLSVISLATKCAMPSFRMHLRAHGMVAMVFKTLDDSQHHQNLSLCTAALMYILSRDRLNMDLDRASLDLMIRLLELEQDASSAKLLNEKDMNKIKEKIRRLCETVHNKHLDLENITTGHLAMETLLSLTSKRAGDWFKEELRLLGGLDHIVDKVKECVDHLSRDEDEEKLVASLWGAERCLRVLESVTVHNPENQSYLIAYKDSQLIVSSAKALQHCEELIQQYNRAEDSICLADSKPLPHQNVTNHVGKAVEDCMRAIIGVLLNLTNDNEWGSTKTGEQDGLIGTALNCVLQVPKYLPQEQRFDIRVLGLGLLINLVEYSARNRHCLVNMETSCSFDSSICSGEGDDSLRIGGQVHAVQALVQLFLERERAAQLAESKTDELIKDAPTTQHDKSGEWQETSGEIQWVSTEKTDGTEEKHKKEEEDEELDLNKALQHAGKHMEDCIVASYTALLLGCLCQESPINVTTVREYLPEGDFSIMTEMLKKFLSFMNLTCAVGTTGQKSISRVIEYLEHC
UniProt Q15061, sequence (Q15061 whole entry, looked up): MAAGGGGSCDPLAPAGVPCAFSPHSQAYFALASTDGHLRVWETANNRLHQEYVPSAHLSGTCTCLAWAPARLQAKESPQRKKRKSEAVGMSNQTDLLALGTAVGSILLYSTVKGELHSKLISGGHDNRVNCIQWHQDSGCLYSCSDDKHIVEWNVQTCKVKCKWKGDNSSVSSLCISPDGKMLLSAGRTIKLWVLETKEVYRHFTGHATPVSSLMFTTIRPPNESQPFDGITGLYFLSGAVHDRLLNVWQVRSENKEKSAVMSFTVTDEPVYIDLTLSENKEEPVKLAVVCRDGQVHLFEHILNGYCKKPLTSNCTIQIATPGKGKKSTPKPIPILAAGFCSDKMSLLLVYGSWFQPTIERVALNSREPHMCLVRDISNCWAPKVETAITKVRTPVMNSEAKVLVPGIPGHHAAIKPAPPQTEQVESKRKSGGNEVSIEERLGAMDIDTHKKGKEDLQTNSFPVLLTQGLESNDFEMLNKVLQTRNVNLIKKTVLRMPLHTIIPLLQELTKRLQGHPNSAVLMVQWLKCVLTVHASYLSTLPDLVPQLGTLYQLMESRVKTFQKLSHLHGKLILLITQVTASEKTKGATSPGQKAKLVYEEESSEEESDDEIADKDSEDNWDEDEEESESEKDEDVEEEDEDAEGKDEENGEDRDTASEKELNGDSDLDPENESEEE
UniProt Q641Q2, sequence (Q641Q2 whole entry, looked up): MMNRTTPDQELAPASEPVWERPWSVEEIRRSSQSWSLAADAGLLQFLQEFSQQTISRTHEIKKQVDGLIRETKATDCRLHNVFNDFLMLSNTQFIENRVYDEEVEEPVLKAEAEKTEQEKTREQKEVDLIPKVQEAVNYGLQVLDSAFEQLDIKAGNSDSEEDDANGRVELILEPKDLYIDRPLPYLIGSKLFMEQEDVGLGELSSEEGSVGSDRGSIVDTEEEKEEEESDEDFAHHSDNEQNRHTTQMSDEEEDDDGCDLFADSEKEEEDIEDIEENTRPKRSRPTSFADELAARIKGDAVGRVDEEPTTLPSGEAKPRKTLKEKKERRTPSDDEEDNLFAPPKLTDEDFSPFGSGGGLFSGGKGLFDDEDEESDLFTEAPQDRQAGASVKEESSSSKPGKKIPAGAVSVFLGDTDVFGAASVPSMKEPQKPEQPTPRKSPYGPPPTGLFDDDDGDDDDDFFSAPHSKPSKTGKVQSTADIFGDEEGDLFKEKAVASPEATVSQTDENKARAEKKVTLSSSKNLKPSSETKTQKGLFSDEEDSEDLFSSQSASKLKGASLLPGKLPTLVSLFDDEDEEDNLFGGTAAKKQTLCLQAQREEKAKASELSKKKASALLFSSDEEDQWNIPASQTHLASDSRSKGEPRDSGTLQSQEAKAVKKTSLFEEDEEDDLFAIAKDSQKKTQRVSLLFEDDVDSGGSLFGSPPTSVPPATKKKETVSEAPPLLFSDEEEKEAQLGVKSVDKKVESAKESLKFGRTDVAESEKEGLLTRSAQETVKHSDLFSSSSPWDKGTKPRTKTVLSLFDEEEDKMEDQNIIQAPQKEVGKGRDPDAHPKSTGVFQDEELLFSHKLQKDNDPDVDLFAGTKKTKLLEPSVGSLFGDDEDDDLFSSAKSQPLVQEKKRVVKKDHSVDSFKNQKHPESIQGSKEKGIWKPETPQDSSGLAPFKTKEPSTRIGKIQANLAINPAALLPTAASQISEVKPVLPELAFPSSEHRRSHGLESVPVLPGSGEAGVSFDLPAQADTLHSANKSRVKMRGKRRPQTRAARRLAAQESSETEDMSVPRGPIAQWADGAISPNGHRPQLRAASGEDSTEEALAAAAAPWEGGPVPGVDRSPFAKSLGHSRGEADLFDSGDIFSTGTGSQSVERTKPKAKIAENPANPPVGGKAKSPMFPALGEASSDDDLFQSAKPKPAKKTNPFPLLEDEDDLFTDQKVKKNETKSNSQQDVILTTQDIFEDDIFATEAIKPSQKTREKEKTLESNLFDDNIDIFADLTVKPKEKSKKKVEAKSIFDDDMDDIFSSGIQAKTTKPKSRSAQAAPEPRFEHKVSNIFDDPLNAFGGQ
UniProt Q9BUB7, sequence (Q9BUB7 whole entry, looked up): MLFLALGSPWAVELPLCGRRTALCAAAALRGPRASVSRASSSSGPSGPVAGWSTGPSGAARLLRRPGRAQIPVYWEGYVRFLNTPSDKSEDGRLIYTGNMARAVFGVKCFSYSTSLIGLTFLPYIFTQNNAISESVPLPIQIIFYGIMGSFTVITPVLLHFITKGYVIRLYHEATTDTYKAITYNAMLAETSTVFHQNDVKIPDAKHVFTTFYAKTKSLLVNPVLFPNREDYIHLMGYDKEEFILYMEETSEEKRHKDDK

| Target | log2 fold change [1] | log2 fold change [2] | log2 fold change [3] | log2 fold change [4] | log2 fold change [5] | log2 fold change [6] | log2 fold change [7] | log2 fold change [8] | log2 fold change [9] | log2 fold change [10] | log2 fold change [11] | log2 fold change [12] | log2 fold change [13] | log2 fold change [14] | log2 fold change [15] | log2 fold change [16] | log2 fold change [17] | log2 fold change [18] | log2 fold change [19] | log2 fold change [20] |
| --- | --- | --- | --- | --- | --- | --- | --- | --- | --- | --- | --- | --- | --- | --- | --- | --- | --- | --- | --- | --- |
| TMEM120A (UniProt Q9BXJ8) | 0.036 | -0.098 | -0.084 | 0.069 | -0.013 | -0.104 | -0.559 (active) | -0.036 | 0.184 | -0.047 | -0.2 | -0.049 | 0.038 | -0.217 | -0.08 | -0.08 | 0.113 | -0.02 | 0.06 | -0.094 |
| XPO6 (UniProt Q96QU8) | -0.012 | -0.119 | -0.115 | -0.009 | 0.036 | -0.104 | 0.076 | 0.037 | 0.015 | -0.03 | -0.453 | -0.074 | 0.047 | -0.079 | 0.171 | 0.064 | -0.029 | -0.052 | -0.055 | -0.025 |
| TMEM177 (UniProt Q53S58) | 0.078 | 0.014 | 0.031 | 0.08 | 0.005 | -0.046 | 0.009 | -0.003 | -0.02 | 0.024 | -0.037 | -0.115 | 0.019 | -0.077 | -0.199 | -0.154 | 0.077 | 0.086 | -0.016 | 0.151 |
| WDR43 (UniProt Q15061) | 0.031 | 0.014 | 0.062 | -0.045 | 0.001 | 0.101 | 0.07 | -0.002 | -0.009 | -0.007 | -0.014 | -0.019 | -0.017 | -0.072 | -0.061 | 0.058 | -0.006 | 0.042 | -0.025 | 0.06 |
| VPS33A (UniProt Q96AX1) | -0.036 | -0.174 | -0.071 | 0.033 | -0.043 | -0.06 | 0.045 | -0.013 | -0.003 | -0.025 | 0.018 | -0.096 | 0.033 | -0.039 | -0.037 | 0.014 | -0.033 | -0.039 | 0.015 | -0.083 |
| WAPL isoform 3 (UniProt Q7Z5K2) | 0.043 | -0.144 | -0.296 | 0.063 | -0.008 | -0.265 | -0.066 | -0.052 | 0.212 | -0.079 | 0.052 | -0.009 | 0.128 | -0.027 | 0.038 | -0.273 | -0.006 | -0.003 | 0 | 0.027 |
| WDR4 (UniProt P57081) | 0.008 | 0.071 | -0.068 | 0.018 | -0.022 | -0.027 | -0.079 | 0.024 | 0.041 | -0.033 | 0.017 | -0.022 | 0.004 | -0.096 | -0.059 | -0.058 | -0.01 | 0.049 | 0.206 | 0.131 |
| UBLCP1 (UniProt Q8WVY7) | 0.036 | -0.032 | 0.024 | 0.147 | 0.027 | -0.016 | -0.068 | -0.038 | 0.088 | -0.034 | -0.046 | -0.001 | -0.008 | -0.013 | 0.028 | 0.181 | 0.044 | -0.034 | 0.021 | 0.028 |
| TRAPPC8 (UniProt Q9Y2L5) | -0.017 | -0.044 | -0.055 | -0.004 | 0.014 | -0.104 | 0.074 | 0.008 | 0.032 | -0.032 | 0.032 | -0.017 | 0.03 | -0.059 | 0.003 | 0.013 | 0.009 | -0.021 | 0.021 | -0.001 |
| VAMP7 (UniProt P51809) | 0.029 | 0.012 | -0.019 | -0.001 | 0.03 | -0.028 | -0.027 | -0.022 | 0.029 | -0.011 | 0.035 | -0.095 | -0.005 | -0.111 | -0.072 | 0.099 | 0.033 | 0.012 | -0.005 | -0.001 |
| TNFRSF8 (UniProt P28908) | 0.037 | 0.092 | -0.013 | 0.031 | -0.013 | -0.034 | 0.012 | 0.04 | -0.046 | -0.02 | 0.019 | 0.11 | -0.019 | 0.04 | -0.011 | 0.074 | 0.067 | 0 | 0.003 | 0.047 |
| WDR7 (UniProt Q9Y4E6) | 0.024 | 0.041 | 0.04 | -0.047 | -0.114 | -0.3 | 0.128 | -0.015 | -0.174 | -0.373 | -0.04 | 0.084 | 0.045 | -0.016 | -0.076 | -0.102 | -0.027 | -0.074 | 0.003 | -0.097 |
| WASHC3 (UniProt Q9Y3C0) | 0.055 | 0.026 | 0.077 | 0.054 | 0.004 | -0.02 | -0.022 | -0.02 | -0.005 | 0.008 | 0.108 | -0.061 | 0.001 | 0.068 | 0.077 | 0.002 | -0.014 | 0.042 | -0.029 | 0.05 |
| WASHC2A (UniProt Q641Q2) | 0.013 | 0.001 | 0.052 | 0.016 | 0.015 | 0.01 | 0.045 | -0.039 | 0.019 | 0.017 | 0.007 | 0.019 | -0.053 | 0.063 | -0.065 | -0.011 | -0.009 | -0.005 | 0.02 | 0.038 |
| USP9X (UniProt Q93008) | -0.006 | -0.073 | -0.056 | -0.014 | -0.022 | -0.03 | 0.032 | -0.003 | 0.082 | -0.009 | -0.02 | -0.017 | 0.018 | -0.096 | -0.02 | 0.029 | -0.007 | -0.008 | -0.027 | -0.033 |
| TMEM70 (UniProt Q9BUB7) | 0.106 | 0.028 | 0.015 | 0.011 | 0.142 | -0.004 | -0.057 | -0.001 | 0.009 | 0 | -0.041 | -0.157 | -0.009 | -0.016 | 0.126 | -0.118 | -0.026 | 0.106 | -0.039 | 0.059 |
